Here are results for 40 molecules from PubChem BioAssay (NCATS).

Results filed as inconclusive are left out. Where a call stands in place of a potency, no number is given. Activity calls are given as the source filed them. Calls come from the whole dose curve; as a rule, active = well fitted inhibition curve with a large enough effect; inconclusive = small, poorly fitted or top-dose-only effect; inactive = no such curve, though single readings can be large or run the other way.

This test in a line: Primary qHTS for inhibitors of La Crosse Virus (LACV) - induced cell death in SH-SY5Y cells (AID 1508616).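 Note: top concentration of the series differs between compounds; higher means more rescue of cells from virus-induced death.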 The note with it: SH-SY5Y LACV cytopathicity rescue, ATP luminescence, 6 d; series mostly up to 9.63 µM. From the text:
Assay Provider: Karin Peterson Ph.D.
National Institute of Allergy and Infection Diseases, National Institute of Health
La Crosse Virus (LACV) is a California serogroup mosquito-borne arbovirus, family Peribunyaviridae, which is an endemic pathogen in North America and can induce a rare, life-threatening neurological disease in children. LACV was first isolated in the early 1960s, from a summer "rural encephalitis" case in La Crosse, Wisconsin, USA. Since then, LACV encephalitis cases have been found in more than twenty states, with most cases in the Mississippi and Ohio River basins. The life cycle of LACV is maintained between the vector, the eastern tree-hole mosquito Aedes triseriatus, and vertebrate hosts including eastern gray squirrels (Sciurus carolinensis) and chipmunks (Tamiasstriatus grinseus). […] Most LACV infections in humans are asymptomatic or induce mild clinical symptoms of fever, headache, lethargy and vomiting. However, in some cases LACV can cause severe neuroinvasive disease, including encephalitis, meningitis, and meningoencephalitis, requiring hospitalization. To date, there is neither a licensed vaccine nor a Food and Drug Administration (FDA) approved antiviral therapy available to prevent or treat LACV encephalitis. The primary treatment for viral encephalitis is palliative care due to the lack of therapeutics. In the current study, we conducted a screen of 4,096 FDA approved and bioactive small molecules against LACV, by screening for rescue of LACV-induced cell death in SH-SY5Y cells.
LACV-induced cytopathicity assay
SEQUENCE No. (1,2, 3, etc.); […] (e.g., Cells, Incubation, Reagent, etc.); VALUE and DESCRIPTION.
1. Reagent; 2 uL; Cell solution.
3. Compounds; 23nL; Compound library
4. Reagent; 12 uL; LACV virus
6. Reagent; 24 uL; ATPLite (PerkinElmer)
7. Time; 5 min; Room temperature
8. Detection; Luminescence; View
NOTES (numbers refer to sequence above)
1. Seed 6000 SH-SY5Y cells (ATCC CRL-2266) in 2 microL/well media (DMEM/F12 10% FBS, 1x L-Glutamine, 1x Pyruvate, 1x NEAA, 1x Pen/Strep) in 384-well assay plates (tissue culture treated, white, solid bottom).
2. Incubate at 37 degrees C with 5% CO2 for 24 hr.
3. Dispense 23 nL/well compounds in DMSO via pin transfer.
4. Dispense 12 microL/well of LACV (LACV/human/1978) in media at 0.01 MOI.
5. Incubate at for 6 days at 37C 5% CO2
6. Dispense 24 microL/well of ATPLite 1step Luminescence assay system (PerkinElmer).
7. Incubate for 5 min at room temperature.
8. Read luminescence signal (Viewlux plate reader, PerkinElmer). Data was normalized with DMSO control wells containing LACV as 0%, and DMSO control wells without virus as 100%.
On the technique in general: Quantitative high-throughput screening tests each substance at several concentrations.
For the molecule `CC1C(=O)N(C)C(=O)c2nc[nH]c21` (stereo not given), the Potency entry was “inactive”.

`Cc1ccc2c(c1)C(N1CCN(C)CC1)=Nc1cccnc1N2`: the Potency entry was “inactive”.

Turning to `O=[N+]([O-])c1cccc2cn[nH]c12`, the Potency result was “inactive”.

Consider `Nc1ncnc2c1ncn2C1CCCC1`, for which the Potency result was “inactive”.

Take `NC1CCN(O)C1=O` (stereo not given): the Potency entry is “inactive”.

Turning to `CCN(CC)CCOC(=O)c1cc(Cl)c(N)cc1OC`, the Potency entry was “inactive”.

As for `O=C(O)C1CN(CCCP(=O)(O)O)CCN1` (stereo not given), the Potency entry was “inactive”.

`CCOC(=O)C12CC1/C(=N/O)c1ccccc1O2` (stereo not given): the Potency result is “inactive”.

For the molecule `CNC(=O)c1cc2c(cn1)[nH]c1ccccc12`, the Potency entry is “inactive”.

In the case of `COC(=O)C(C)(N)Cc1ccc(O)cc1` (stereo not given), the Potency result is “inactive”.

As to `O=C(O)[C@H]1NCCC[C@H]1C(=O)O`, the Potency result is “inactive”.

Take `O=C(O)C1CCCNC1` (stereo not given): the Potency result was “inactive”.

For `CNc1ncnc2c1ncn2[C@H]1C[C@H](OP(=O)(O)O)[C@@H](COP(=O)(O)O)O1`, the Potency entry was “inactive”.

Consider `C=CCNc1ncnc2ccc(Br)cc12`, for which the Potency entry is “inactive”.

As to `COc1cc([C@@H]2c3cc4c(cc3[C@H](O)C3COC(=O)[C@@H]32)OCO4)cc(OC)c1OC` (stereo not given in full), the Potency result is “inactive”.

As for `O=C(O)c1ccccc1Nc1cccc(OCc2ccc3ccccc3n2)c1`, the Potency entry is “inactive”.

Regarding `N#CC(=C(\N)Sc1ccccc1N)/C(C#N)=C(/N)Sc1ccccc1N`, the Potency entry was “inactive”.

`CNCCc1cnc(CCC(c2ccccc2)c2ccccc2)[nH]1`: the Potency entry was “inactive”.

For `CCCOC(=O)c1c(-c2ccccc2)nc(CC)c(C(=O)SCC)c1CCC`, the Potency result was “inactive”.

Take `Cn1ccnc1`: the Potency entry is “inactive”.

Consider `NC1(C(=O)O)CCc2cc(C(=O)O)ccc21` (stereo not given), for which the Potency result was “inactive”.

Regarding `C[C@H](NC(=O)/C(C#N)=C/c1ccc(O)c(O)c1)c1ccccc1`, the Potency entry was “inactive”.

For the molecule `C[C@H]1CC2C3CCC4=CC(=O)C=C[C@]4(C)[C@@]3(Cl)[C@@H](O)C[C@]2(C)[C@@]1(O)C(=O)CO` (stereo not given in full), the Potency result is “inactive”.

Regarding `COc1cc(C(O)C(=O)O)ccc1O` (stereo not given), the Potency entry is “inactive”.

For `COc1cc(N)c(Cl)cc1C(=O)OCCN1CCCCC1`, the Potency result is “inactive”.

With `CC1CCN=C(N)S1` (stereo not given), the Potency result is “inactive”.

Consider `Fc1ccc(CN(C2=NCCN2)c2c(Cl)cccc2Cl)cc1`, for which the Potency entry was “inactive”.

`CN1CCc2cc(Cl)c(O)cc2[C@@H](c2ccccc2)C1`: the Potency entry is “inactive”.

With `CC(=O)N[C@@H](Cc1c[nH]c2ccccc12)C(=O)OCc1cc(C(F)(F)F)cc(C(F)(F)F)c1`, the Potency result is “inactive”.

`CC(C)(CO)Cc1cc(C(C)(C)C)c(O)c(C(C)(C)C)c1`: the Potency result was “inactive”.

Consider `NCCCCN=C(N)N`, for which the Potency entry is “inactive”.

As to `NCCCNCCCCNCCCN`, the Potency result was “inactive”.

Consider `COCc1nc2c([nH]1)c(=O)n(C)c(=O)n2CC(C)C`, for which the Potency result was “inactive”.

With `C=C(C)C1CC=C(C(=O)O)CC1` (stereo not given), the Potency result is “inactive”.

For `N#Cc1cc2nc(O)c(O)nc2cc1[N+](=O)[O-]`, the Potency entry was “inactive”.

`CC(=O)NNC(=O)N1Cc2ccccc2Oc2ccc(Cl)cc21`: the Potency result is “inactive”.

`COc1cc(/C=C(\C#N)C(=O)c2ccc(O)c(O)c2)cc(I)c1O`: the Potency result is “inactive”.

For `CC[C@@H]1Cc2cc(O)ccc2C2=C1c1ccc(O)cc1C[C@H]2CC`, the Potency result was “inactive”.

Turning to `CCCc1c(OCCCOc2ccc(OCC(=O)O)cc2)ccc(C(C)=O)c1O`, the Potency entry is “inactive”.

Take `COc1cc(C(O)CO)ccc1O` (stereo not given): the Potency result was “inactive”.
